Compounds with a hit are over-represented: about 12% of the library has one in this group of screens.
SARS PLP yeast: qHTS of Yeast-based Assay for SARS-CoV PLP; S. cerevisiae expressing SARS-CoV PLpro, growth rescue; Potency, µM (top dose mostly 32.9 µM), for inactives: at the top dose activity, positive = growth rescue, hits mostly activators; 330,000 tested, 0.19% active; AID 485353, 2010; calls by dose curve; note: 0% is about no effect; nearly all actives have a fitted effect of over 55% in size
Pf growth 96h: Primary qHTS for delayed death inhibitors of the malarial parasite plastid, 96 hour incubation; P. falciparum luciferase reporter growth, 96 h; Potency, µM (top dose mostly 28.7 µM), for inactives: top-dose activity change, negative = inhibition, most hits filed as inhibitors; 320,000 tested, 6.9% active; note: % is set by controls: 0 for no effect and ±100 for the full control effect
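Erythrocytes infected with luciferase-expressing P. falciparum were dispensed at 2% hematocrit and 0.05% parasitemia (final), then incubated with compounds 96 hours at 37 C in 5% CO2. Luminescence after detection reagent addition reported growth.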
Pf growth 48h: Primary qHTS for delayed death inhibitors of the malarial parasite plastid, 48 hour incubation. P. falciparum luciferase growth in erythrocytes, 48 h. Potency, µM (series often up to 28.7 µM), inactives show at the highest dose activity change, negative = inhibition, actives largely listed as inhibitors. 310,000 tested, 5.9% active. AID 504832, 2011; note: % is set by controls: 0 for no effect and ±100 for the full control effect
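Luciferase-expressing parasites in RBCs, 2% Hct / 0.1% parasitemia final; RPMI 1640 + 0.5% Albumax; 37 C, 5% CO2, one generation; luminescence read-out, lower signal = inhibition.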
NS1 inh: qHTS Assay for Inhibitors of Influenza NS1 Protein Function; 270,000 tested, 0.4% active; Potency, µM (highest dose often 46.1 µM), for inactives: at the highest dose activity, positive = more growth; calls by dose curve; note: actives are rising curves; nearly all actives have a fitted effect of over 50% in size
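Compounds were scored for reversing the slow growth caused by influenza A NS1 in S. cerevisiae, measured by optical density at 600 nm. Assay medium contained 2% galactose at pH 6.0; NS1-free yeast of the same strain were the positive control.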
HCV inhibitor: qHTS Assay for Inhibitors of Hepatitis C Virus (HCV) | AID 651820, 2012 | Huh7.5.1 HCVcc-Cre infection, luciferase reporter, 44 h | 340,000 tested, 3.4% active | Potency, µM (doses to about 41.8 µM), inactives show top-dose activity change, negative = inhibition, most hits filed as inhibitors; note: % is set by controls: 0 for no effect and ±100 for the full control effect
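Infectious HCVcc-Cre (~0.5 moi) was added to cells just after compound, with cells seeded 4 h earlier at 1,000 per well. Luciferase activity after 44 h culture reported infection; substrate was incubated 15 min at room temperature before reading.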
AMA1-RON2 inh: qHTS for Inhibitors of AMA1-RON; Towards Development of Antimalarial Drug Lead: Primary Screen | Plasmodium falciparum AMA1 (3D7) - RON2 peptide interaction | AlphaScreen AMA1-biotinylated RON2 peptide binding | Potency, µM (doses to about 58.2 µM), inactives show top-dose activity change, negative = inhibition, actives largely listed as inhibitors | 360,000 tested, 0.2% active;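 note: 0% = vehicle wells and -100% = peptide control; nearly all actives have a fitted effect of over 45% in size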
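AMA1 (3D7) with his tag at 25 nM final met compounds first, then biotinylated RON2 peptide at 25 nM; detection used donor plus acceptor beads, 10 µg/mL apiece, read by AlphaScreen after 30 min at room temperature.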
Starred values were filed as active, the others as inactive; ? = inconclusive; . = no result shown; [ ] = remark or other dose. Unless noted, calls come from the whole dose curve; as a rule, active = well fitted curve in the direction sought with a large enough effect; inconclusive = small, poorly fitted or top-dose-only effect, or another doubt; inactive = no such curve, though single readings can be large; an effect the other way counts as inactive or inconclusive. Potency is the fitted concentration of half-maximal effect.

SMILES | SARS PLP yeast | Pf growth 96h | Pf growth 48h | NS1 inh | HCV inhibitor | AMA1-RON2 inh
CC(=O)N1CCCC(C(=O)c2ccc(Oc3ccccc3)cc2)C1 (configuration not stated) | -5.0% | ? | -17.7% | -36.6% | -1.2% | -13.3%
O=C(CC1OC(=O)c2ccccc21)Nc1cc(Cl)ccc1N1CCCC1 (configuration not stated) | -0.8% | -8.5% | ? | . | ? | 7.3%
Cc1sc(NC(=O)c2ccco2)c(C(c2ccncc2)N2CCOCC2)c1C (configuration not stated) | 4.5% | ? | 10.4µM* | -14.1% | 1.6% | -11.6%
COc1ccc(C(C(=O)NC2CCCC2)N(C(=O)c2snc(C(N)=O)c2N)c2ccccc2OC)cc1OC (configuration not stated) | 0.7% | 1.3% | 9.28µM* | -6.4% | -9.3% | -3.6%
CC(=O)N[C@@H](CCC(=O)O)C(=O)O | . | -18.6% | 2.7% | . | . | .
CC1(C(=O)Nc2nc3ccccc3s2)CC1(Br)Br (configuration not stated) | -2.1% | -13.1% | 10.3%[0.00184 µM] | -3.6% | 5.7% | 0.0%
CCOC(=O)N1CCC(NC(=O)c2ccc3c(c2)N=C(CC)c2cc(C)ccc2S3)CC1 | -25.9% | -4.9% | ? | 20.3% | 3.16µM* | 7.1%
Cc1ccc(NC(=O)C2CCN(S(=O)(=O)c3cc([N+](=O)[O-])ccc3Cl)CC2)nc1 | 0.2% | . | . | . | 5.01µM* | -15.2%
O=C(NNC1=Nc2ccccc2SC1)c1ccc(F)cc1 | -0.4% | ? | 10.4µM* | 0.3% | ? | 58.9%
COc1ccc(Nc2ncc(C(=O)N3CCN(c4ccc(F)cc4)CC3)c3ccccc23)cc1 | 2.7% | 1.85µM* | ? | -9.9% | 11.2µM* | -5.5%
COc1ccc(CN2CCNC(=O)C2CC(=O)NCCc2c[nH]c3ccccc23)c(OC)c1 (configuration not stated) | -1.3% | ? | ? | 3.0% | 21.2% | -2.2%
COC(=O)CN1C(c2ccc(Cl)cc2)=Nc2ccc(Cl)cc2C1c1ccccc1 (configuration not stated) | -80.8% | 3.29µM* | 2.62µM* | -60.5% | ? | -6.6%
CC(=O)N1N=C(c2ccc(NS(=O)(=O)c3ccccc3)cc2)CC1c1ccco1 (configuration not stated) | -0.5% | ? | ? | . | ? | -10.5%
CCOP(=O)(OCC)c1nc(Cc2ccccc2)oc1NCc1ccccc1 | -0.6% | 10.4µM* | 9.28µM* | -3.5% | -9.7% | -8.3%
CCOC(=O)CN1C(=O)C(Sc2n[nH]c(-c3ccccc3)n2)CCc2ccccc21 (configuration not stated) | 3.4% | 5.86µM* | . | -7.6% | ? | 1.3%
COc1ccc(C(=O)N(C)CC2CCN(CCc3cccc(C(F)(F)F)c3)CC2)cc1C | 0.1% | 37.7% | ? | 15.4% | ? | 4.2%
O=S(=O)(c1cccc(C(F)(F)F)c1)N1CCC(c2cc(-c3cccc4ccccc34)n[nH]2)CC1 | -3.2% | 10.4µM* | ? | 20.3% | 0.9% | -10.2%
C=CCn1c2ccccc2c2n[nH]c(=S)nc21 | -0.9% | ? | 2.9% | 20.3% | -4.3% | 108.9%
Cc1onc(-c2ccccc2Cl)c1C(=O)NCc1ccc2c(c1)cc(C)n2C | -1.3% | ? | 10.4µM* | 14.2% | ? | -26.2%
Cc1ccc(N(Cc2ccccc2)C(=O)c2cc(S(=O)(=O)N3CCOCC3)ccc2F)cc1 | -1.5% | ? | 11.7µM* | . | -1.3% | 1.9%
O=C(C[C@@H]1C/C=C/CCCC(=O)O[C@H](c2ccccc2)CNC1=O)N[C@H](CO)Cc1ccccc1 | 5.2% | . | . | . | -9.5% | -1.4%
COc1ccc(N2CC(C(=O)N(C)CC(=O)Nc3ccc(Cl)c(C(F)(F)F)c3)CC2=O)c(OC)c1 (configuration not stated) | 4.9% | 13.1µM* | ? | . | ? | -2.0%
O=C(Nc1nnc([C@@H]2C[C@H](O)[C@@H](CO)O2)s1)c1ccc(Oc2ccccc2)cc1 | . | . | . | . | . | 7.3%
O=C(O)Cn1nnc(-c2ccc(OCc3ccccc3)cc2)n1 | . | . | . | . | 10.4% | -3.8%
COc1ccccc1C(CNC(=O)C(CCSC)NS(=O)(=O)c1ccccc1F)N1CCCC1 (configuration not stated) | 2.0% | 10.0% | ? | . | 0.1% | -20.0%
SMILES | SARS PLP yeast | Pf growth 96h | Pf growth 48h | NS1 inh | HCV inhibitor | AMA1-RON2 inh
CCC1=Nc2cc(C(=O)NCCN3CCOCC3)ccc2Sc2ccc(C)cc21 | -4.5% | -28.6% | ? | -0.8% | ? | 0.0%
CCOc1ccc(CCNC(=O)c2cccc(S(=O)(=O)N3CC(C)OC(C)C3)c2)cc1OCC (configuration not stated) | 0.2% | 10.4µM* | 9.28µM* | . | ? | -5.0%
CCCCCCCCCCn1ccc(=N)cc1 | -3.8% | ? | 0.208µM* | -106.1% | 22.4µM* | 9.7%
COc1cc(OC)nc(Oc2cc(/C=N/O)ccc2OC)n1 | 0.5% | 86.0% | 24.9% | . | -8.0% | 2.6%
O=c1cc(-c2cc3ccccc3o2)c2cc(O)ccc2o1 | -2.5% | ? | ? | -7.6% | ? | 0.9%
O=C(NNS(=O)(=O)c1ccc(F)cc1)c1ccc(O)cc1 | 17.8% | 10.4µM* | -5.4% | -12.1% | -23.5% | -1.3%
O=C(Nc1ccc(Oc2c(F)c(F)c(F)c(F)c2F)cc1)OC1CCN2Cc3ccccc3N=C12 (configuration not stated) | -1.1% | 2.62µM* | ? | -1.3% | 3.16µM* | 0.0%
COc1ccc(Br)cc1CNC(=O)C1CCCN(S(=O)(=O)N2CCC(C)CC2)C1 (configuration not stated) | . | . | . | . | . | -7.4%
O=C(NCCC1=CCCCC1)C1CCCN(S(=O)(=O)c2cnc[nH]2)C1 (configuration not stated) | -0.3% | 11.7µM* | . | ? | 15.1% | 0.0%
Cc1sc2ncnc(Sc3ccccc3C(=O)O)c2c1C | -0.9% | -0.8% | -1.6% | . | -26.6% | 30.2%
COc1cccc(-c2nnc(SCC(=O)N3CCOCC3)o2)c1 | -1.4% | 11.7µM* | 46.9% | -4.1% | -5.7% | -0.9%
COc1ccc(C/C(N)=N/OC(=O)c2ccc(Cl)cc2)cc1 | -3.6% | -14.4% | ? | . | -0.7% | 15.6%
O=C(O)c1ccc(-n2cc(-c3cc4ccccc4oc3=O)[nH]c2=S)cc1 | 0.0% | 0.165µM* | 126.9% | -1.9% | -20.5% | -3.7%
Brc1ccc(N=Nc2ccc3ccccc3n2)cc1 | -0.9% | ? | 0.329µM* | -2.6% | -25.0% | ?
CN1CCN(c2ccc(S(=O)(=O)N3CCOCC3)cc2)CC1 | -1.9% | ? | 22.1% | -3.7% | 16.5% | -5.5%

Compound activity: PubChem, National Center for Advancing Translational Sciences (NCATS)
